Test results published in PubChem BioAssay.
Where “and” joins values, the source holds several entries; their conditions need not be identical. Equal values may be shown once.

Assay: small-molecule microarray binders of probe aShh, primary screen, biochemical, biotinylated probe, 635/667 nm fluorescence (AID 1114);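 also: probe is biotin-labelled aShh protein from a stem cell growth factor screen; measures binding of labelled protein to compounds printed on the slide; score merges feature fluorescence at 667 nm with signal-to-noise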
Settings: higher = more signal

Row | Structure (SMILES) | composite z-score
1 | C[N+](C)(C)CCCCNC(=O)[C@H]1C[C@H]2C(=O)N[C@@H](CCCC[N+](C)(C)C)C(=O)N2[C@H]1c1ccc(O)cc1 | -0.0011 and -0.0709
2 | CO[C@@H]1COC(=O)[C@H](Cc2ccccc2)NC(=O)CC=C[C@@H](C)[C@H](OC)COC(=O)[C@@H](C)NC(=O)CC=C[C@H]1C | -0.362 and -0.102
3 | CCOC(=O)c1ccc(NC(=O)O[C@H]2[C@H](OC(=O)Nc3ccccc3)[C@H](OC(=O)Nc3ccccc3)[C@@H](OC)O[C@@H]2CO)cc1 | 0.113 and 0.337
4 | CC(C)OC(=O)C=C1C[C@@H](c2ccccc2)O[C@@H](c2ccccc2)O1 | -0.185 and 0.131
5 | C=CCN(C(=O)C1N(CCOCCO)C(=O)C2C(C(=O)O)C3C=CC21O3)c1ccc(OC)cc1 (stereo not drawn) | -0.221 and -0.195
6 | CCCC[C@@H]1CN2[C@H](c3ccc(Br)cc3)[C@@H](C)CC[C@H]2C(=O)O1 | -0.273 and -0.138
7 | COC(=O)[C@@]1(Cc2ccc(OC)cc2)[C@H]2c3cc(C(=O)N(C)C)n(Cc4ccc(O)c(OC)c4)c3C[C@H]2CN1C(=O)c1ccccc1 | -0.374 and 0.632
8 | CCOC(=O)NN=C1C[C@@H](O)[C@@H](O)[C@@H]2[C@@H]3C(=O)N(Cc4ccc5c(c4)OCO5)C(=O)[C@@H]3CC[C@@H]12 | -0.0011
9 | C=CCN(CCCC)C(=O)C(c1cccs1)N(CCOCCO)C(=O)/C=C\C(=O)O (stereo not drawn) | -0.2
10 | C=CCN(CCCCC)C(=O)C(c1cccs1)N(C(=O)/C=C\C(=O)O)c1c(Cl)cccc1CO (stereo not drawn) | -0.138 and -0.291
11 | CC(CO)N1C(=O)[C@@H]2C3C(=O)OCCC=C[C@H]3OC23C=CCN(c2ccc4ccccc4c2)C(=O)[C@@H]13 (stereo partly drawn) | 0.0141 and -0.824
12 | C=C[C@@H](C)[C@@H](O)c1ccc(O)c2ccccc12 | 0.23 and -0.214
13 | C=CCN(C(=O)C1N(CCCCCCO)C(=O)C2C(C(=O)O)C3C=CC21O3)c1ccc(OC)cc1 (stereo not drawn) | -0.0011 and 0.551
14 | CC[C@@H]1C(Sc2ccccc2)C(C(=O)O)[C@H](c2ccc(C)cc2)N1S(=O)(=O)c1ccc(C)cc1 (stereo partly drawn) | 0.108 and 0.116
15 | CC(C)=NO[C@@H](C)c1cc(-c2c(C)cc(C)cc2C)no1 | 0.0899
16 | C[N+](C)(C)CCCCCCNC(=O)[C@H]1C[C@H]2C(=O)N[C@@H](CCCC[N+](C)(C)C)C(=O)N2[C@H]1c1ccc(O)cc1 | -0.124 and 0.0326
17 | C=CCN(C(=O)C(c1cccs1)N(C(=O)/C=C\C(=O)O)c1ccc(CCO)cc1)C(C)(C)C (stereo not drawn) | -0.0035 and 0.568

Row | Structure (SMILES) | composite z-score
18 | C=C[C@@H](OC)[C@H](O)c1ccc(OC)c(O)c1 | -0.289 and -0.138
19 | C#CCCCON=C1C[C@@H](O)[C@@H](O)[C@@H]2[C@@H]3C(=O)N(C4CCCCC4)C(=O)[C@@H]3CC[C@H]12 | -0.0177
20 | CC(C)N1CC=CC23O[C@@H]4C=CCCOC(=O)C4[C@H]2C(=O)N(C(C)CO)[C@@H]3C1=O (stereo partly drawn) | -0.138 and 0.0305
21 | CCOC(=O)[C@@H]1CC=C2CC1C(=O)N1CCC[C@@H]1[C@H]2O[Si](C)(C)C(C)(C)C (stereo partly drawn) | 0.0611 and -0.2
22 | C=CCN(CCCC)C(=O)C(c1cccs1)N(C(=O)/C=C\C(=O)O)c1ccc(CCO)cc1 (stereo not drawn) | -0.0904 and -0.276
23 | COC(=O)[C@H](C)NC(=O)CCC1CC(OC(=O)NCCc2ccc(F)cc2)CC2(CCCC(COC(=O)NCCCN3CCCC3=O)O2)O1 (stereo partly drawn) | 0.0278
24 | C[C@@H]1CC[C@@H](C(=O)O)N[C@H]1c1ccc(-c2ccco2)cc1 | -0.299
25 | CCOC(=O)C[C@H]1[C@H](OC(=O)c2ccccc2-c2ccccc2)[C@@H](NC(=O)c2ccccc2)c2cc(OCCCO)ccc2N1C(=O)c1ccc2ccccc2n1 | -0.2 and 0.0078
26 | COC(=O)C1=C(C)N(Cc2ccccc2)C2=C3C(=O)N(C)C(=O)[C@@H]3[C@@](O)(C(=O)OC)C(=O)N2[C@@H]1c1ccccc1 | -0.0035 and -0.16
27 | CC(C)CON=C1C[C@@H](O)[C@@H](O)[C@@H]2[C@@H]3C(=O)N(c4cccc(Oc5ccccc5)c4)C(=O)[C@@H]3CC[C@H]12 | -0.0553
28 | C=C[C@@H](OC)[C@H](O)c1ccc(OCCO)cc1 | -0.221 and -0.138
29 | CC(CO)N1C(=O)[C@@H]2C3C(=O)OCCC=C[C@H]3OC23C=CCN(c2ccc(Cl)cc2)C(=O)[C@@H]13 (stereo partly drawn) | -0.19 and -0.0035
30 | C=CCN(CCCCC)C(=O)C1N(CCOCCO)C(=O)C2C(C(=O)O)C3C=CC21O3 (stereo not drawn) | 0.0048 and -0.124
31 | C=CCN(C(=O)C1N(CCCCCCO)C(=O)C2C(C(=O)O)C3C=CC21O3)C(C)(C)C (stereo not drawn) | -0.221 and -0.123
32 | COC(=O)C1=C(C)N(Cc2ccccc2)C2=C(C(C)=O)C[C@@](O)(C(=O)OC)C(=O)N2[C@@H]1c1ccccc1 | 0.0465 and 0.0121
33 | C=CCN(C(=O)C(c1cccs1)N(CCOCCO)C(=O)/C=C\C(=O)O)C(C)(C)C (stereo not drawn) | -0.174 and 0.151
